This experiment in a line: inhibitors of Chlamydomonas gravitaxis, primary screen, whole organism, Chlamydomonas reinhardtii, WT vs cilia-less mutant, absorbance, 96-well (AID 463189).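 Also: 0% = wild type cc124 cells in DMSO and 100% = ciliumless bld1 mutant cells.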 The following applies: OD600 absorbance, 2 days, at 10 µM, hits give high values.

Unmarked numbers belong to inactive results.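 The calls were made as follows: active = inhibition at or above 50% relative to wild type and mutant plate controls; inactive = inhibition below 50%.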

By inhibition is commonly meant the relative decrease from the control value, in per cent.

Take `N#C/C(=C\c1ccc(O)c(O)c1)C(=O)Nc1ccccc1`: the inhibition was 5.13%.

For the compound `Cn1cnc2c(NC3CCCC3)ncnc21`, the inhibition is 0.556%.

`C[N+](C)(C)CC=O`: the inhibition is 5.9%.

As to `CC(C)N(CCC(=O)c1ccc2ccccc2c1)Cc1ccccc1`, the inhibition is 10.3%.

Take `CN1CCN(C2Cc3ccccc3Sc3ccc(Cl)cc32)CC1` (stereo not drawn): the inhibition was 30.5%.

Take `CCN(CC)CCCCCCCCOC(=O)c1cc(OC)c(OC)c(OC)c1`: the inhibition was 24.5%.

Consider `[N-]=[N+]=Nc1ccc(C(=O)CSC[C@H](NC(=O)CC[C@H](N)C(=O)O)C(=O)NCC(=O)O)cc1`, for which the inhibition is -0.598%.

As to `C#C[C@]1(O)CC[C@H]2[C@@H]3CCC4=Cc5oncc5CC4(C)[C@H]3CCC21C` (stereo partly drawn), the inhibition is 4.97%.

With `C=CCn1c(=O)c2c(nc(-c3ccc(S(=O)(=O)O)cc3)n2C)n(C)c1=O`, the inhibition was 4.78%.

In the case of `O=c1cc(-c2ccccc2)[nH]c2nc(Cl)ccc12`, the inhibition was 6.49%.

With `COc1ccc2[nH]c(I)c(CCNC(C)=O)c2c1`, the inhibition is -0.69%.

In the case of `NC1(C(=O)O)CC1`, the inhibition is 5.31%.

As for `CN1CCc2c(cc(O)c(O)c2Cl)C(c2cccc(Cl)c2)C1` (stereo not drawn), the inhibition is -5.57%.

Regarding `CCCCCCCCCCCCCCCCCC(=O)OC(CC(=O)O)C[N+](C)(C)C` (stereo not drawn), the inhibition is 6.23%.

`NC(Cc1cccc(-c2ccccc2CP(=O)(O)O)c1)C(=O)O` (stereo not drawn): the inhibition was -2%.

In the case of `CC(N)(Cc1ccc(O)c(O)c1)C(=O)O` (stereo not drawn), the inhibition was 6.85%.

On to `NCCCCN=C(N)N`, for which the inhibition was 5.23%.

With `NCCc1ccc(O)c(O)c1`, the inhibition is -0.97%.

`CCCn1cnc2c1c(=O)n(CCCCC(C)=O)c(=O)n2C`: the inhibition is 3.15%.

On to `CN(C)CC/C=C1\c2ccccc2COc2ccccc21`, for which the inhibition was 6.63%.

Regarding `O=C(Cc1ccc(Cl)c(Cl)c1)OCCN1CCCC1`, the inhibition was -10.1%.

For `CN(C)CCC(c1ccccc1)c1ccccn1` (stereo not drawn), the inhibition was 7.99%.

`COC(=O)[C@@H](N)Cc1ccc(O)c(O)c1`: the inhibition is -3.44%.

For the compound `CCCN(CCC)CCc1cccc2c1CC(=O)N2`, the inhibition is 4.03%.

On to `COc1ccc2c(c1)CCC1C2CC[C@@]2(C)C1CC[C@@H]2NCCCCCCN1C(=O)C=CC1=O` (stereo partly drawn), for which the inhibition was 1.37%.

`CCCCCCN(CCCCCC)C(=O)Cc1c(-c2ccc(F)cc2)[nH]c2ccccc12`: the inhibition is 8.52%.

Regarding `NCCNC(=O)c1ccc(Cl)cc1`, the inhibition was 5.46%.

With `COc1ccccc1N1CCN(CCN2C(=O)CC3(CCCC3)CC2=O)CC1`, the inhibition was -4.14%.

As for `Nc1ccc(S(=O)(=O)Nc2ccnn2-c2ccccc2)cc1`, the inhibition is -0.772%.

With `CCC(CO)Nc1nc(NCc2ccccc2)c2ncn(C(C)C)c2n1` (stereo not drawn), the inhibition is -6.72%.

`CC[N+](CC)(CC)CCOc1cccc(OCC[N+](CC)(CC)CC)c1OCC[N+](CC)(CC)CC`: the inhibition was 3.26%.

Turning to `O=c1cc(N2CCOCC2)oc2c(-c3ccccc3)cccc12`, the inhibition is 15.7%.

`COC(=O)[C@H](NC(=O)c1cc(-c2ccccc2)nc2ccccc12)c1ccccc1`: the inhibition is 1.92%.

Consider `CCOC(=O)c1ncn2c1CN(C)C(=O)c1cc(F)ccc1-2`, for which the inhibition is 1.79%.

In the case of `Cc1nc2c([nH]1)c(=O)n(C)c(=O)n2Cc1ccco1`, the inhibition was 0.516%.

With `O=Nc1ccc2oc(=O)ccc2c1`, the inhibition is -9.21%.

On to `CN1CCN(CC/C=C2/c3ccccc3Sc3ccc(S(=O)(=O)N(C)C)cc32)CC1`, for which the inhibition was 19.2%.

Regarding `Oc1cc2c(c(Cl)c1O)CCNCC2c1ccccc1` (stereo not drawn), the inhibition was 6.8%.

For the compound `CN(C(=O)CCCOc1ccc2[nH]c(=O)ccc2c1)C1CCCCC1`, the inhibition is 3.15%.

In the case of `N=S(=O)(O)Cc1noc2ccccc12`, the inhibition was 4.33%.

Take `CC1(C)NC(=O)N(c2ccc([N+](=O)[O-])c(C(F)(F)F)c2)C1=O`: the inhibition is 0.277%.

With `CN(C)C(=O)C(CCN1CCC(O)(c2ccc(Cl)cc2)CC1)(c1ccccc1)c1ccccc1`, the inhibition is -2.62%.

`Cn1c(=O)c2[nH]c(-c3ccccc3)nc2n(C)c1=O`: the inhibition is -0.378%.

On to `CN(C)CC[C@@H](c1ccc(Cl)cc1)c1ccccn1`, for which the inhibition was 32.3%.

As for `CC1COc2c(N3CCN(C)CC3)c(F)cc3c(=O)c(C(=O)O)cn1c23` (stereo not drawn), the inhibition was 6.49%.

`CCN(CC)CCCC(C)Nc1c2ccc(Cl)cc2nc2ccc(OC)cc12` (stereo not drawn): the inhibition was 16.9%.

Take `C=CC(N)CCC(=O)O` (stereo not drawn): the inhibition was -6.67%.

Consider `O=C1OC(=O)C2C3CCC(O3)C12` (stereo not drawn), for which the inhibition is 2.39%.

Regarding `CN(C)C(=O)/N=N/C(=O)N(C)C`, the inhibition was -5.45%.

Turning to `N[C@@H]1CONC1=O`, the inhibition was 0.59%.

On to `Cc1ccc(C(=O)Nc2ccc(S(=O)(=O)O)c3cc(S(=O)(=O)O)cc(S(=O)(=O)O)c23)cc1NC(=O)c1cccc(NC(=O)Nc2cccc(C(=O)Nc3cc(C(=O)Nc4ccc(S(=O)(=O)O)c5cc(S(=O)(=O)O)cc(S(=O)(=O)O)c45)ccc3C)c2)c1`, for which the inhibition was -3.04%.

Consider `NC(=O)c1ccccc1`, for which the inhibition was -2.55%.

Regarding `Cc1ccc(C(=O)O[C@H](C(=O)O)[C@H](OC(=O)c2ccc(C)cc2)C(=O)O)cc1` (tested in a mixture with another compound), the inhibition is 5.96%.

(Values after PubChem BioAssay.)
